High-throughput results deposited in PubChem BioAssay by National Center for Advancing Translational Sciences (NCATS).
DNA Pol III inh: inhibitors of bacterial DNA polymerase III holoenzyme. reconstituted DNA polymerase III holoenzyme replication, biochemical. Potency, µM (highest dose often 57.1 µM). actives 0.25% (n = 71,000)
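Reconstituted *E. coli* holoenzyme (0.35 nM Pol III, 1 nM beta, 154 nM SSB, 2 nM primase) was preincubated with compound for 15 min at RT. Synthesis on 1.4 nM ssM13Gori ran 35 min, then was stopped with PicoGreen/EDTA and read as dsDNA fluorescence.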
HEK293 cAMP ctrl: parental HEK293 cAMP activation (counter-screen) | parental HEK293 CNG cAMP sensor, membrane potential fluorescence | Potency, µM (titrated, usually from 57.1 µM), actives largely listed as activators | actives 2.5% (n = 73,000) | AID 938; further: nearly all actives have a fitted effect of over 55% in size
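Parental HEK 293 cells stably expressing a modified CNG channel (no TSHR) report cAMP rise as membrane depolarization. Membrane potential dye with 100 uM RO 20-1724 was loaded for 60 min at room temperature, then compound added for 30 min; fluorescence read at 590 nm.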
TSHR ag: activates the human thyroid stimulating hormone receptor | P16473 | HEK293-CNG-TSHR cells (CNG channel as cAMP sensor), membrane potential dye, cAMP | Potency, µM (doses to about 57.1 µM), usual class: activators | actives 0.48% (n = 73,000) | AID 926; active means well fitted activation curve with a large enough effect in the main read-out, with a control signal flat, not every such curve was filed as active; inconclusive means small, poorly fitted or top-dose-only effect, or a change in a side signal; inactive means no such curve, though single readings can be large or run the other way; reference of the percent scale not stated here;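 further: the control signal comes from parental cells without the receptor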
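cAMP rise detected as CNG-channel membrane depolarization by fluorescent dye (emission 590 nm), 30 min after compound, following 60 min dye loading containing 100 uM RO 20-1724 at room temperature. Cells: TSHR/CNG HEK 293, with parental CNG HEK 293 as control.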
BRCT inh red: BRCT-phosphoprotein interaction inhibition (red fluorophore); P38398; BRCT-phosphopeptide binding, red fluorescence polarization; Potency, µM (highest dose often 76.9 µM), hits mostly inhibitors; actives 0.03% (n = 75,000); AID 892
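Fluorescence polarization: 100 nM His-tagged BRCA1 BRCT with 100 nM TAMRA-labelled phospho-BACH1 decapeptide, phosphate buffer pH 7.3 with 150 mM NaCl, DTT, 0.01% Tween 20; 12 min RT. Binding inhibition seen as FP decrease.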
BRCT inh green: BRCA1 BRCT-phosphoprotein interaction inhibition. P38398. BRCA1 BRCT-phosphopeptide binding, green fluorescence polarization. Potency, µM (titrated, usually from 76.9 µM), actives largely listed as inhibitors. actives 0.05% (n = 75,000)
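Fluorescence polarization: His-tagged BRCT (~35 kDa BRCA1 C-terminus, 250 nM) bound to 100 nM fluorescein-labeled phosphorylated 10-aa BACH1 peptide, pH 7.3 phosphate buffer with DTT and Tween 20. Compounds incubated 12 min at room temperature; inhibition read as lowered polarization.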
TsaE inh: YjeE (TsaE) inhibition, E. coli. P0AF67. actives 0.05% (n = 71,000). purified YjeE enzyme, qHTS inhibition assay. AID 605. Potency, µM
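Purified YjeE (10 uM) with BODIPY Texas Red-labeled ADP probe (2 uM); compounds pin-transferred, 15 min at room temperature. Binding inhibition read as decreased fluorescence polarization; ADP titration as control.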
Each line names hits and unclear results; the compound was inactive in the other large screens. Only some compounds are listed: those with a hit (about 3.2% of all), similar ones and a draw of the others. Unless noted, the call rests on the fitted dose curve; in most records, active means well fitted curve in the direction sought with a large enough effect; inconclusive means small, poorly fitted or top-dose-only effect, or another doubt; inactive means no such curve, though single readings can be large; an effect the other way counts as inactive or inconclusive.

O=C(c1ccco1)N1CCN(CC(=O)N2c3ccccc3CCc3ccccc32)CC1	none
CNc1ncnc2c1ncn2[C@@H]1O[C@H](CO)[C@@H](O)[C@@H]1O	HEK293 cAMP ctrl inconclusive, TSHR ag inconclusive
CC1CCC2(OC1)OC1CC3C4CCC5CC(O)CCC5(C)C4=CCC3(C)C1C2C (configuration not stated)	none (no result: DNA Pol III inh, HEK293 cAMP ctrl, TSHR ag, TsaE inh)
Cc1cc(C)n(-c2nnc(C)n2/N=C/c2ccccc2OCc2ccccc2Cl)n1	HEK293 cAMP ctrl 1.26µM, TSHR ag inconclusive
CCc1ccc(-c2nn[nH]n2)cc1	none
COc1cccc(OCc2nnc(SCC(=O)OC3CCCCC3)n2C)c1	HEK293 cAMP ctrl 16µM, TSHR ag inconclusive
COCC(C)n1c(C)cc(C(=O)COC(=O)c2c(NC(C)=O)sc(C)c2C)c1C (configuration not stated)	TSHR ag 13µM
CCN(CC)S(=O)(=O)c1ccc(NC2CCCc3ccccc32)nc1 (configuration not stated)	HEK293 cAMP ctrl 25µM, TSHR ag inconclusive
O=C1c2ccccc2C(Nc2ccc(F)c(Cl)c2)N1c1ccccn1 (configuration not stated)	TSHR ag 20µM
Cn1c(=O)c2c(-c3ccccc3)n(N3CCOCC3)cc2n(C)c1=O	none
[C-]#[N+]/C(C#N)=C\c1cc(C(C)(C)C)c(O)c(C(C)(C)C)c1	HEK293 cAMP ctrl 2.5µM, TSHR ag inconclusive (no result: DNA Pol III inh, TsaE inh)
O=C1CC(N2CCN(C3CCc4ccccc4C3)CC2)C(=O)N1c1ccccc1 (configuration not stated)	HEK293 cAMP ctrl 25µM, TSHR ag inconclusive
CCCc1cc(=O)oc2cc(C)c(CN3CCCC3)c(O)c12	none (no result: TSHR ag)
Cc1ccc(-n2ncc3c(NCCCn4ccnc4)ncnc32)c(C)c1	HEK293 cAMP ctrl 1.6µM, TSHR ag inconclusive
O=c1c2c3nc4ccccc4nc3n(/N=C/c3ccco3)c2ncn1CCC1=CCCCC1	none
OC1CNCc2cc3c(cc21)OCCO3 (configuration not stated)	none
COC(=O)C(NC(=O)c1ccccc1)=C1CCCCC1	none
CCOC(=O)C(C(=O)OCC)=C1OC(=O)c2ccccc21	none
Cc1ccc(SCCC(=O)N(C)C)cc1	none
CC(=O)Nc1cccc(NC(=O)C2CC(=O)N(c3ccc(C)cc3)C2)c1 (configuration not stated)	none
COc1cc(NC(=O)C23CC4CC(C2)CC(n2nnc(C)n2)(C4)C3)c(OC)cc1Cl	none
COc1ccc(-c2cc(C(F)F)n3ncc(C(=O)N4CCSCC4)c3n2)cc1	HEK293 cAMP ctrl inconclusive, TSHR ag inconclusive
O=C1CSC2=NCN(c3ccc4c(c3)OCO4)CN12	none
Fc1ccc(-n2c(Cc3ccccc3)nnc2SCc2nc(-c3cccs3)no2)cc1	HEK293 cAMP ctrl 25.1µM, TSHR ag inconclusive
O=C(CN1CCOCC1)Nc1ccccc1-c1ccccc1	none
Cc1ccccc1-n1nnnc1SCC(N)=O	none
CCN1CCN(S(=O)(=O)c2ccc3[nH]c(=O)oc3c2)CC1	HEK293 cAMP ctrl 32µM, TSHR ag inconclusive
Cc1ccccc1-c1nnc(SCC(=O)NC2CCCCC2)o1	HEK293 cAMP ctrl 32µM, TSHR ag inconclusive
Cc1occc1-c1nnc(SCC(=O)Nc2ccccc2)n1Cc1ccccc1	HEK293 cAMP ctrl inconclusive, TSHR ag inconclusive
Nc1c(S(=O)(=O)O)cc(Nc2ccc(Nc3nc(Cl)nc(Nc4ccc(S(=O)(=O)O)cc4)n3)c(S(=O)(=O)O)c2)c2c1C(=O)c1ccccc1C2=O	DNA Pol III inh 40µM, BRCT inh green inconclusive, TsaE inh 50µM
CCCC/C=C/C(NC(=O)c1ccc(C(=O)OC)cc1)c1ccccc1 (configuration not stated)	HEK293 cAMP ctrl 25µM, TSHR ag inconclusive
O=C1[C@H]2[C@H]3[C@H](O)[C@H](O)C/C(=N/OC[C@@H](O)COCc4ccco4)[C@@H]3CC[C@@H]2C(=O)N1C1CCCCC1	none (no result: DNA Pol III inh, TsaE inh)
CCCn1c(SCC(=O)Nc2ccccc2-c2ccccc2)nnc1-c1ccoc1C	HEK293 cAMP ctrl 16µM, TSHR ag inconclusive
Cc1ccc(-c2cc(C(=O)Nc3cc(C)on3)c3ccccc3n2)c(C)c1	HEK293 cAMP ctrl inconclusive, TSHR ag inconclusive
NC(=Nc1ccccc1)NC(=O)c1nc(Cl)c(N)nc1N	none
C=CCN=C1SC(C)C(=O)N1S(=O)(=O)c1ccccc1 (configuration not stated)	TSHR ag 3.16µM
O=C(NCc1ccc(Cl)cc1Cl)c1ccccn1	HEK293 cAMP ctrl 25µM, TSHR ag inconclusive
COC(=O)[C@@]1(C)C=C[C@@H](Cc2ccccc2)N1C(=O)c1ccccc1	HEK293 cAMP ctrl 20µM, TSHR ag inconclusive
OCC1OC(c2ccc3c(c2)OCO3)C=CC1Oc1ccc(C2CCCC2)cc1 (configuration not stated)	none (no result: DNA Pol III inh, TsaE inh)
C=CCC1C=CC(Oc2ccc(OC)cc2)C(COC(=O)c2ccc(Br)cc2)O1 (configuration not stated)	none (no result: DNA Pol III inh, TsaE inh)
O=C(c1c(Cl)nc2sccn12)N1CCN(c2cccc(Cl)c2)CC1	HEK293 cAMP ctrl 32µM, TSHR ag inconclusive
Cc1cc(C(=O)COC(=O)c2ccc3c(c2)OCO3)c(C)n1Cc1cccs1	HEK293 cAMP ctrl inconclusive, TSHR ag inconclusive
Cc1ccc2c(c1)N(CC(=O)N(Cc1ccc3c(c1)OCO3)CC1CCCO1)C(=O)C(C)O2 (configuration not stated)	HEK293 cAMP ctrl 20µM, TSHR ag inconclusive
COc1ccc2nc3c(cc2c1)Cc1ccccc1-3	HEK293 cAMP ctrl 25µM, TSHR ag inconclusive
Cc1c(C(=O)O)oc2c3c(ccc12)OCCO3	none
CC(Sc1ncc(C#N)c(N)n1)C(=O)Nc1ccccc1 (configuration not stated)	HEK293 cAMP ctrl 32µM, TSHR ag inconclusive
CCCc1[nH]n(-c2nc3ccccc3s2)c(=O)c1C=NCC1CCCO1 (configuration not stated)	none
Cc1nnc(SCC(=O)c2cc(C)n(-c3ccc4c(c3)OCO4)c2C)s1	HEK293 cAMP ctrl 15.8µM, TSHR ag inconclusive
COC(=O)[C@@]1(Cc2ccc(OC)cc2)[C@H]2c3cc(C(=O)N4CCCC4)n(Cc4ccc(OC)c(OC)c4)c3C[C@H]2CN1C(=O)c1ccccc1	HEK293 cAMP ctrl 5µM, TSHR ag inconclusive
COCCSc1ccccc1C(=O)Nc1nnc(COC)s1	none
COc1ccc(OC)c(S(=O)(=O)NCc2cn3ccsc3n2)c1	none
COC(=O)[C@@]1(Cc2ccc(OC)cc2)[C@H]2c3cc(C(=O)N4CCCC4)n(CCF)c3C[C@H]2CN1C(=O)c1ccccc1	HEK293 cAMP ctrl 20µM, TSHR ag inconclusive
O=C(c1ccccc1)c1ccccc1C(=O)N1CCCC1	none
CCOC(=O)NCc1cc(-c2nn(C)c(=O)c3ccccc23)ccc1C	none
N#Cc1c(NCCO)nc(NCc2ccccc2)c2c1CCN(Cc1ccccc1)C2	none
COC(=O)c1cc(NC(=O)C2COc3ccccc3O2)cc(C(=O)OC)c1 (configuration not stated)	HEK293 cAMP ctrl inconclusive, TSHR ag inconclusive
Cc1cc2oc(=O)cc(CN3CCC(C)CC3)c2cc1Cl	HEK293 cAMP ctrl 25µM, TSHR ag inconclusive
